Results on 35 compounds are retold here after PubChem BioAssay (EPA / NIEHS).

Molecules are shown by their SMILES. Records with an inconclusive call do not appear. Calls of active or inactive are those of the source. The calls were made as follows: active = hit-call score of the fitted dose curve at least 0.9, where 1 is the maximum; inconclusive = response in the unintended direction; inactive = score below 0.9.

This test is described as follows: ACEA_ER_AUC_viability: ACEA Biosciences xCELLigence Real-Time Cell Analysis on Estrogen Receptor Agonism for Viability (AID 2283782).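 Also: hit means loss of impedance signal meaning reduced cell growth or viability.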 Put shortly: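 Read-out: real-time electrical impedance (RT-CES) area under curve, loss of signal taken as reduced viability, normalized to DMSO baseline. T-47D cells, charcoal-stripped serum medium, compounds up to 100 uM final, continuous exposure, 80 h.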
In the case of `CCCCCCCCn1sc(Cl)c(Cl)c1=O`, the AC50 (commonly the concentration at which the activity in the assay is half-maximal) is 1.99 µM (active).

For the compound `Cc1cnccn1`, the call was inactive.

Consider `O=C(c1ccccc1)c1ccc(Cl)cc1`, for which the half-maximal activity concentration (AC50) was 28.4 µM (active).

Consider `Brc1nc2ccccc2s1`, for which the call was inactive.

Regarding `OCCCCl`, the compound was called inactive.

With `Brc1ccccn1`, the result was inactive.

As to `OCC(F)(F)C(F)(F)C(F)(F)C(F)(F)C(F)(F)C(F)(F)C(F)(F)C(F)(F)CO`, the AC50 was 75 µM (active).

For the compound `Cc1cccc(C)n1`, the compound was called inactive.

On to `O=C(Cl)C(F)(F)C(F)(F)C(F)(F)C(F)(F)C(F)(F)C(F)(F)F`, for which the result was inactive.

Take `CC1=CCC(=O)O1`: the compound was called inactive.

On to `CC(C)=CCCC(C)O` (stereo not given), for which the call was inactive.

Take `N#CCCOCCC#N`: the outcome was inactive.

As for `COCCC(=O)OC`, the result was inactive.

For the compound `COc1ccccc1C=O`, the compound was classed as inactive.

For the compound `CO[Si](CCCOCC1CO1)(OC)OC` (stereo not given), the AC50 was 76.8 µM (active).

In the case of `OCC(O)CC(F)(F)C(F)(F)C(F)(F)C(F)(F)C(F)(F)C(F)(F)C(F)(F)C(F)(F)F` (stereo not given), the compound was classed as inactive.

With `CCCC(=O)OCC(COC(=O)CCC)OC(=O)CCC`, the call was inactive.

Regarding `CCN(CC)c1ccc2c(c1)Oc1cc(N(CC)CC)ccc1C21OC(=O)c2ccccc21`, the AC50 was 8.06 µM (active).

As for `CCCCCCCCCCCCCCCCC`, the outcome was inactive.

On to `CCCCOC(=O)C(C)O` (stereo not given), for which the call was inactive.

`Oc1ccc2c(c1)CCC2`: the compound was called inactive.

Regarding `CCn1c2ccccc2c2ccccc21`, the AC50 is 66.3 µM (active).

Turning to `CCOC(=O)CCC(C)=O`, the call was inactive.

`O=C=NCc1cccc(CN=C=O)c1`: the compound was classed as inactive.

In the case of `CCOCOCC`, the compound was called inactive.

Regarding `NCC(F)(F)C(F)(F)C(F)(F)C(F)(F)C(F)(F)C(F)(F)F`, the compound was called inactive.

Regarding `CCC(C)CO` (stereo not given), the AC50 is 74.7 µM (active).

On to `NC(=O)C(F)(F)C(F)(F)C(F)(F)C(F)(F)C(F)(F)C(F)(F)C(F)(F)F`, for which the compound was classed as inactive.

`O=S(=O)(O)CCC(F)(F)C(F)(F)C(F)(F)C(F)(F)F`: the compound was classed as inactive.

As for `CSc1ccc(O)cc1C`, the concentration at half-maximal activity (AC50) was 16.2 µM (active).

In the case of `CCC/C=C/CO`, the compound was called inactive.

As for `Cc1cc(O)c(C(C)(C)C)cc1C(C)(C)C`, the AC50 was 23.2 µM (active).

As for `CN1CN(C)CN(C)C1`, the compound was called inactive.

As for `OCCCc1cccnc1`, the call was inactive.

On to `CCC(=O)OC(C)c1ccccc1` (stereo not given), for which the AC50 is 79.9 µM (active).
